We go through 21 compounds from PubChem BioAssay.

The nature of assay [1]: antimalarial activity against Dd2 strain (AID 2302;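 active = growth inhibition above 50% at the single 2 µM test dose, taken to imply half-maximal potency below 2 µM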;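 note: 0% = DMSO untreated growth and 100% = chloroquine plus artemisinin killed control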). The conditions noted are these: P. falciparum Dd2 in RBCs, LDH growth readout, 72 h; at 2 µM; stronger effect = higher value.
Assay [2] can be described thus: HepG2 cytotoxicity, primary screen, cytotoxicity control for P. falciparum antimalarial project, cell-based, ATP luminescence (AID 2303;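 active = inhibition above 50%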;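 note: 0% = DMSO wells and 100% = digitonin-killed cells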). Particulars: HepG2 viability, 24-48 h, at 10 µM, stronger effect = higher value.
For assay [3], the target named is L-lactate dehydrogenase (Plasmodium falciparum (isolate CDC / Honduras)) (UniProt Q27743). Nature of the assay: PfLDH activity inhibition – cell lysate, 3D7 strain, counter-screen for P. falciparum growth inhibition project (AID 2304).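 Note: 0% = vehicle and 100% = reference inhibitor.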 The conditions noted are these: P. falciparum 3D7 crude extract, LDH APAD/NBT absorbance; at 2 µM; stronger effect = higher value. (A counterscreen serves to expose hits that act by an unwanted route or on another target.)

Assay [4] can be described thus: inhibition of 3D7 malaria parasite growth – strain 3D7 (AID 2306).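 Note: 0% = DMSO wells and 100% = chloroquine plus artemisinin control wells.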 Particulars: P. falciparum 3D7 erythrocytic growth, LDH absorbance, 72 h; at 2 µM; stronger effect = higher value.
For assay [5], the target named is Calcium-dependent protein kinase 1 (Plasmodium falciparum (isolate 3D7)) (UniProt P62344). Put plainly: PfCDPK1 kinase inhibitors, biochemical, TCAMS library (AID 1159585; cut-off not given, nearly all actives have IC50 up to about 0.98 µM;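 note: inhibitors leave more ATP so luminescence rises with inhibition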). The conditions noted are these: recombinant PfCDPK1, Kinase-Glo ATP depletion luminescence. A general note: Kinase-Glo reads ATP consumption through a luciferase reaction.
The target in assay [6] is Plasmodium falciparum protein kinase 6 (PK6, PF3D7_1337100) (UniProt Q8IDW1). Nature of the assay: PfPK6 kinase inhibitors, biochemical, TCAMS library (AID 1159586). The conditions noted are these: recombinant PfPK6, Kinase-Glo ATP depletion luminescence.
Assay [7] deals with Protein kinase 7 (PK7), Plasmodium falciparum 3D7 (PF3D7_0213400) (UniProt Q7YTF7). Put plainly: inhibition of Plasmodium PK7 catalytic activity – biochemical, TCAMS antimalarial set, Kinase-Glo luminescence (AID 1159587). Particulars: recombinant PfPK7, Kinase-Glo ATP depletion luminescence.
The target in assay [8] is Calcium-dependent protein kinase 4 (Plasmodium falciparum (isolate 3D7)) (UniProt Q8IBS5). Nature of the assay: PfCDPK4 kinase inhibitors, biochemical, TCAMS library (AID 1159588; cut-off not given, nearly all actives have IC50 up to about 0.91 µM). Particulars: recombinant PfCDPK4, Kinase-Glo ATP depletion luminescence.

Unmarked numbers belong to inactive results. For part of these data: Measured potencies and affinities stand elsewhere. Activity calls are given as the source filed them. Unless noted, the rule behind the calls is not given here.

Chain of Protein kinase 7 (PK7), Plasmodium falciparum 3D7 (PF3D7_0213400) (Q7YTF7 1-343): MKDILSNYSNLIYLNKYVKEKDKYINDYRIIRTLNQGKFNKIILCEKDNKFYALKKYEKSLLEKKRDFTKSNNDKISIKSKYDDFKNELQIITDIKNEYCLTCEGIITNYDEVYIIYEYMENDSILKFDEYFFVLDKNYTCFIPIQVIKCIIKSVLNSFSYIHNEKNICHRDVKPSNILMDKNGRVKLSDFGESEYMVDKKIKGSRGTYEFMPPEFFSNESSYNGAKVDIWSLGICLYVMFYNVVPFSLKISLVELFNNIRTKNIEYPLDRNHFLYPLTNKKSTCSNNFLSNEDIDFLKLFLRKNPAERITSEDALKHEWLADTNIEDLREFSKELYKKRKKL
Chain of Calcium-dependent protein kinase 1 (Plasmodium falciparum (isolate 3D7)) (P62344 whole entry, looked up): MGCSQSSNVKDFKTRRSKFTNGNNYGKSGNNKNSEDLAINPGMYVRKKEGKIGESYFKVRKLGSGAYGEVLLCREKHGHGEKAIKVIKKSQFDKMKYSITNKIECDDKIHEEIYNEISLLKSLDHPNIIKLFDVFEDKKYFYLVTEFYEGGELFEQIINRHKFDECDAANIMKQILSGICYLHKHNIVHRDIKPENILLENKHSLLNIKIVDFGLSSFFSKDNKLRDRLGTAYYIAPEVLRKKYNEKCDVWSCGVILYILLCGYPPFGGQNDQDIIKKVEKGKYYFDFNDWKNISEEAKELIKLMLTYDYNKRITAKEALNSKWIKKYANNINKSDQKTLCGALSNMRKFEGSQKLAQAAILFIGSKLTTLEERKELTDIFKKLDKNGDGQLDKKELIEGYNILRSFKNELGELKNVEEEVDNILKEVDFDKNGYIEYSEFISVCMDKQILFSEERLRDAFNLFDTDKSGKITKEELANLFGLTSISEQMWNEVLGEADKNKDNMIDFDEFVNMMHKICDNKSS
Chain of L-lactate dehydrogenase (Plasmodium falciparum (isolate CDC / Honduras)) (Q27743 whole entry, looked up): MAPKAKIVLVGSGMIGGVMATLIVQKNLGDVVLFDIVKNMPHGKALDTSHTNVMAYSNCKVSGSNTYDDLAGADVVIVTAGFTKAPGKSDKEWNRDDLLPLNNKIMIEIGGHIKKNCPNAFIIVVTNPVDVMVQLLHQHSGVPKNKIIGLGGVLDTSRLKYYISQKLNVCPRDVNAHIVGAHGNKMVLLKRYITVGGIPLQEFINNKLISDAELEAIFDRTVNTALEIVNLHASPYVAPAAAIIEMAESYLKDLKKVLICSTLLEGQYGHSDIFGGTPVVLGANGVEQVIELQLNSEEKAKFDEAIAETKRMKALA
Chain of Plasmodium falciparum protein kinase 6 (PK6, PF3D7_1337100) (Q8IDW1 1-305): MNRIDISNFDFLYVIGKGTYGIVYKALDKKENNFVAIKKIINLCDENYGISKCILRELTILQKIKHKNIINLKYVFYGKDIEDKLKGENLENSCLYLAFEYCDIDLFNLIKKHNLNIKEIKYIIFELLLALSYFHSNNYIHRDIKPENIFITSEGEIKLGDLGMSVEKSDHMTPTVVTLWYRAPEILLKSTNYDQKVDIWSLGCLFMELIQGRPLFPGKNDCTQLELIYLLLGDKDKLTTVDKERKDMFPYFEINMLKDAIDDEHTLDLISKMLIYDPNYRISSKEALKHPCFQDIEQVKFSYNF
Chain of Calcium-dependent protein kinase 4 (Plasmodium falciparum (isolate 3D7)) (Q8IBS5 whole entry, looked up): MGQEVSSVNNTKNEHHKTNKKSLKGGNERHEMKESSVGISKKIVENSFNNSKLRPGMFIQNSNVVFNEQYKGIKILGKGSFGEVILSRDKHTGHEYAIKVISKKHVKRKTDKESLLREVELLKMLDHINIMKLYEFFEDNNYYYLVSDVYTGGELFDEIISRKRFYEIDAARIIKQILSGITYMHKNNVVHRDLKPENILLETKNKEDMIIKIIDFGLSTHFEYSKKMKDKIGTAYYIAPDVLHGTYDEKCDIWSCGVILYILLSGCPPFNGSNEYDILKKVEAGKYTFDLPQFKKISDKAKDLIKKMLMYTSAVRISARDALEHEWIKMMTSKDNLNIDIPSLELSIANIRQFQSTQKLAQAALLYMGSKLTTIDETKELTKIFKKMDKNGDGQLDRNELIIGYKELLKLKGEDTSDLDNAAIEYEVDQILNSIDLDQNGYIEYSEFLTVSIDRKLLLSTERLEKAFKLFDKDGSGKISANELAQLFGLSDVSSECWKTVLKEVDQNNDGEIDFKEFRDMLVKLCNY

The inhibition is the relative decrease from the control value, in per cent. In the case of `CCN1C(=O)C(CC(=O)Nc2cccc(Cl)c2)N(Cc2ccc(OC)c(OC)c2)C1=S` (stereo not drawn), the growth inhibition in assay [1] was 68% (active); in assay [4], 100% (active). Also, the inhibition in assay [2] is 13%; in assay [3], -8%. Also, the result in assay [5], in assay [6], in assay [7] and in assay [8] was inactive.
On to `COc1ccccc1N(C)CCNc1cc(C)nc(Nc2ccccc2)n1`, for which the growth inhibition was 13% in assay [1] and 96% (active) in assay [4]. Further, the values for the inhibition in assay [2] and in assay [3] were 10% and -1%, respectively. The outcome in assay [5], in assay [6], in assay [7] and in assay [8] was inactive.
As for `O=C(N[C@H]1CCN(CCc2ccc(O[C@H]3CCNC3)c(Br)c2)C1)c1ccc(Cl)c(Cl)c1`, the growth inhibition in assay [1] was 0%; in assay [4] it was 100% (active). For the same compound, the inhibition in assay [2] is 28%; in assay [3] it was -4%. Besides, the result in assay [5], in assay [6], in assay [7] and in assay [8] was inactive.
In the case of `CN1CCC(C(=O)Nc2cccc(-c3cccc(-c4nc5ccc(F)cc5[nH]4)c3)c2)CC1`, the growth inhibition in assay [1] is 27%; in assay [4], 101% (active). Moreover, the figures for the inhibition in assay [2] and in assay [3] were 32% and 0%, respectively. Also, the result in assay [5], in assay [6], in assay [7] and in assay [8] was inactive.
Consider `CC(C)CCNC(=O)C1Cc2c([nH]c3cc(Br)ccc23)C2(CCN(CCc3ccccc3)CC2)N1` (stereo not drawn), for which the growth inhibition was 48% in assay [1] and 97% (active) in assay [4]. For the same compound, the results for the inhibition in assay [2] and in assay [3] were 14% and -1%, respectively. For the same compound, the outcome in assay [5], in assay [6], in assay [7] and in assay [8] was inactive.
Turning to `COc1ccc(CCNC(C)Cc2ccc(C(=O)Nc3ccc(CC(C)NCCc4cccc(Cl)c4)cc3)cc2)cc1` (stereo not drawn), the growth inhibition is 89% (active) in assay [1] and 101% (active) in assay [4]. For the same compound, the results for the inhibition in assay [2] and in assay [3] were 99% (active) and -10%, respectively. Besides, the result in assay [5], in assay [6], in assay [7] and in assay [8] was inactive.
In the case of `CC(=O)Nc1ccc(OCCN(Cc2ccccc2OC(F)(F)F)c2ccc(C(F)(F)F)c(C#N)c2)c(Cl)c1`, the growth inhibition in assay [1] and in assay [4] was 96% (active) in each case. Also, the inhibition in assay [2] was 8%; in assay [3], 5%. In addition, the outcome in assay [5], in assay [6], in assay [7] and in assay [8] was inactive.
`CCc1ccc(CN2CCC(CNC(=O)c3cc(-c4cccc(Cl)c4)cs3)C2)cc1` (stereo not drawn): the growth inhibition in assay [1] is 19%; in assay [4] it was 88% (active). In addition, the values for the inhibition in assay [2] and in assay [3] were 27% and 4%, respectively. Moreover, the outcome in assay [5], in assay [6], in assay [7] and in assay [8] was inactive.
In the case of `O=C(Nc1ccc(-c2cccc(-c3nc4ccc(F)cc4[nH]3)c2)cc1)c1ccncc1`, the growth inhibition in assay [1] is 18%; in assay [4], 96% (active). Also, the inhibition in assay [2] was 58% (active); in assay [3], -5%. Besides, the result in assay [5], in assay [6], in assay [7] and in assay [8] was inactive.
As for `COc1cc2c(cc1S(=O)(=O)c1ccc(NC(=O)c3ccc4ccccc4c3)cc1)CCN(C)CC2`, the growth inhibition in assay [1] was 28%; in assay [4], 99% (active). Moreover, the inhibition in assay [2] is 2%; in assay [3], -4%. Further, the result in assay [5], in assay [6], in assay [7] and in assay [8] was inactive.
As for `O=C(/C=C/c1ccc(F)cc1)NC1CCC(CCN2CCCN(c3ccc(C(F)(F)F)cn3)CC2)CC1` (stereo not drawn), the growth inhibition was 13% in assay [1] and 97% (active) in assay [4]. Also, the inhibition in assay [2] is 29%; in assay [3], -1%. Moreover, the result in assay [5], in assay [6], in assay [7] and in assay [8] was inactive.
Consider `CCN(CC(C)O)C(=O)c1ccc(-c2cccc(-c3nc4c(C)cccc4[nH]3)c2)cc1` (stereo not drawn), for which the growth inhibition in assay [1] was 32%; in assay [4], 100% (active). The inhibition in assay [2] was 28%; in assay [3] it was -2%. The result in assay [5], in assay [6], in assay [7] and in assay [8] was inactive.
For `COc1cc2ncnc(Nc3ccc(OCc4ccccc4)c(C(F)(F)F)c3)c2cc1OC`, the growth inhibition is 78% (active) in assay [1] and 101% (active) in assay [4]. The inhibition in assay [2] is 8%; in assay [3], 3%. The outcome in assay [5], in assay [6], in assay [7] and in assay [8] was inactive.
As for `O=C(/C=C/c1cccc(C(F)(F)F)c1)NCCCCCN1CCN(C(=O)Nc2ccc(Cl)c(Cl)c2)CC1`, the values for the growth inhibition in assay [1] and in assay [4] were -1% and 89% (active), respectively. In addition, the inhibition was 29% in assay [2] and 4% in assay [3]. The outcome in assay [5], in assay [6], in assay [7] and in assay [8] was inactive.
As for `CC1CC(C)CN(CCCNc2ccc(C(=O)Nc3ccc(C(F)(F)F)cc3)cc2[N+](=O)[O-])C1` (stereo not drawn), the growth inhibition in assay [1] was 99% (active); in assay [4] it was 101% (active). Also, the values for the inhibition in assay [2] and in assay [3] were 31% and -2%, respectively. For the same compound, the outcome in assay [5], in assay [6], in assay [7] and in assay [8] was inactive.
For the compound `COc1cc2ccccc2c(CNCCCCCCNCc2c(OC)c(OC)cc3ccccc23)c1OC`, the results for the growth inhibition in assay [1] and in assay [4] were 89% (active) and 95% (active), respectively. In addition, the inhibition in assay [2] was 100% (active); in assay [3] it was -4%. Besides, the outcome in assay [5], in assay [6], in assay [7] and in assay [8] was inactive.
Consider `O=C(Nc1ccccc1)Nc1ccc(-c2cccc(-c3nc4ccc(C(F)(F)F)cc4[nH]3)c2)cc1`, for which the growth inhibition in assay [1] was 73% (active); in assay [4], 101% (active). The values for the inhibition in assay [2] and in assay [3] were 59% (active) and 4%, respectively. Further, the outcome in assay [5], in assay [6], in assay [7] and in assay [8] was inactive.
Regarding `N#Cc1ccc(CN2CCC(Oc3ccc(NC(=O)c4ccsc4)cc3Cl)C2)cc1` (stereo not drawn), the growth inhibition in assay [1] was 79% (active); in assay [4], 88% (active). The results for the inhibition in assay [2] and in assay [3] were 29% and -2%, respectively. Moreover, the result in assay [5], in assay [6], in assay [7] and in assay [8] was inactive.
As to `COc1cc(OC)cc(C(=O)Nc2ccc(Nc3nc(C)cc(N(C)C)n3)cc2)c1`, the growth inhibition in assay [1] was 90% (active); in assay [4], 100% (active). Further, the inhibition was 11% in assay [2] and 1% in assay [3]. The result in assay [5], in assay [6], in assay [7] and in assay [8] was inactive.
For the compound `CCOc1cccc(C(=O)Nc2cccc(CN3CCCN(Cc4ccc(O)cc4)CC3)c2)c1`, the figures for the growth inhibition in assay [1] and in assay [4] were 31% and 91% (active), respectively. In addition, the inhibition is 23% in assay [2] and 1% in assay [3]. Moreover, the outcome in assay [5], in assay [6], in assay [7] and in assay [8] was inactive.
Turning to `Cc1cccc2[nH]c(-c3cccc(-c4ccc(NC(=O)Nc5cccc(C#N)c5)cc4)c3)nc12`, the figures for the growth inhibition in assay [1] and in assay [4] were 91% (active) and 101% (active), respectively. The inhibition in assay [2] is 50% (active); in assay [3] it was 6%. Moreover, the result in assay [5], in assay [6], in assay [7] and in assay [8] was inactive.
